Measurements as given in PubChem BioAssay (NCI).
The panel holds about 83,000 compounds, 20% with a hit somewhere; the sample as a whole holds those more often.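 Cells were grown in 96-well plates and exposed to the test compound at a single concentration for 48 hours; results are reported as percent growth, with values below 10 considered active.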 Unmarked numbers belong to inactive results. Active and inactive are the calls of the source.

Key:
Assay in all cases: NCI-60 one-dose screen, 48 h (100 = growth as untreated, 0 = no growth, -100 = all killed)
Details in all cases: 10 µM unless noted
HCT-15 colon = tested on: HCT-15 colon
HT29 colon = tested on: HT29 colon
SNB-75 CNS = tested on: SNB-75 CNS
SNB-19 CNS = tested on: SNB-19 CNS
U251 CNS = tested on: U251 CNS
PC-3 prostate = tested on: PC-3 prostate
SK-MEL-5 melanoma = tested on: SK-MEL-5 melanoma
UACC-62 melanoma = tested on: UACC-62 melanoma
LOX IMVI melanoma = tested on: LOX IMVI melanoma
SK-MEL-28 melanoma = tested on: SK-MEL-28 melanoma
SK-MEL-2 melanoma = tested on: SK-MEL-2 melanoma
EKVX NSCLC = tested on: EKVX NSCLC
UO-31 renal = tested on: UO-31 renal
TK-10 renal = tested on: TK-10 renal
ACHN renal = tested on: ACHN renal
CAKI-1 renal = tested on: CAKI-1 renal
CCRF-CEM leukemia = tested on: CCRF-CEM leukemia
MOLT-4 leukemia = tested on: MOLT-4 leukemia
A498 renal = tested on: A498 renal
SN12C renal = tested on: SN12C renal

| Structure (SMILES) | growth (HCT-15 colon) | growth (HT29 colon) | growth (SNB-75 CNS) | growth (SNB-19 CNS) | growth (U251 CNS) | growth (PC-3 prostate) | growth (SK-MEL-5 melanoma) | growth (UACC-62 melanoma) | growth (LOX IMVI melanoma) | growth (SK-MEL-28 melanoma) | growth (SK-MEL-2 melanoma) | growth (EKVX NSCLC) | growth (UO-31 renal) | growth (TK-10 renal) | growth (ACHN renal) | growth (CAKI-1 renal) | growth (CCRF-CEM leukemia) | growth (MOLT-4 leukemia) | growth (A498 renal) | growth (SN12C renal) |
| --- | --- | --- | --- | --- | --- | --- | --- | --- | --- | --- | --- | --- | --- | --- | --- | --- | --- | --- | --- | --- |
| N=C(N)c1ccc(OCCCCCCCCCCOc2ccc(C(=N)N)cc2)cc1 | 37.3% | -90.8% (active) | -76.9% (active) | -91.9% (active) | -85.5% (active) | -91.3% (active) | -96.1% (active) | -97.2% (active) | -97.3% (active) | -93.9% (active) | -90.3% (active) | -84.4% (active) | 43.9% | -93.5% (active) | -21.3% (active) | -94.8% (active) | -47.8% (active) | -61% (active) |  |  |
| COc1c(Cl)c2c(c(OC)c1OC)-c1ccc(SC)c(=O)cc1[C@@H](NC(=O)OCC(F)(F)F)CC2 | 9.54% (active) | 13.5% | 37.4% | 29.4% | 20.6% | 24.7% | -7.65% (active) | 34.4% | 15.1% | 63% | 46.3% | 40% | 28.6% | 44.5% | 25.8% | 15.6% | 4.8% (active) | 3.85% (active) |  |  |
| CC(=O)[C@@H]1CC[C@]2(CO)CC[C@]3(C)[C@H](CC[C@@H]4[C@@]5(C)CCCNC(C)(C)[C@@H]5CC[C@]43C)[C@@H]12 | 81.5% | 68.1% | 86% | 99.1% | 108% | 86% | 92.7% | 94.7% | 95.6% | 113% | 105% | 95.4% | 84.4% | 110% | 107% | 97.1% | 103% | 95.3% | 95.3% |  |
| CCN(CC)c1ccc(/C=N/NC(=O)CSc2nc3ccccc3c(=O)n2Cc2ccc(S(N)(=O)=O)cc2)c(O)c1 | 47.5% | 32.1% | 38.8% | 41.8% | 24.4% | 48.8% | 5.72% (active) | 6.51% (active) | 1.32% (active) | 33.1% | 10.5% |  | 45.9% | 15.1% | 33.6% | 31% | 10.8% | 11.1% |  | 32.5% |
| COc1cc(-c2n/c(=C\c3c(O)[nH]c4ccc(Cl)cc34)cc3c2=Nc2ccccc2-3)ccc1F | 46.4% | -10.3% (active) | -39.5% (active) | 2.79% (active) | -88.3% (active) | -8.04% (active) | 27.6% | 46.5% | 0.0846% (active) | 1.48% (active) | 67.8% | 51.6% | -61.4% (active) | 1.18% (active) | -41.8% (active) | 62.9% |  |  | 96.2% |  |
| O=C(CCN1CCCC1)Nc1ccc2c(NCc3ccccc3)c3ccccc3nc2c1 | 20.6% | 3.9% (active) | -15.4% (active) | 5.52% (active) | 1.05% (active) | -4.59% (active) | 17.2% | -16.1% (active) | -45.6% (active) | 32.1% | -1.81% (active) | 4.75% (active) | 1.35% (active) |  | 9.88% (active) | 5.35% (active) | -23.6% (active) | -17.5% (active) |  |  |
| CN1[C@@H]2CC[C@H]1/C(=C\c1ccccc1)C(=O)/C2=C/c1ccccc1 | 27.9% | 10.9% | 26.4% | 47.1% | 16.6% | 36.8% | 43.9% | 26.6% | 19.7% | 70.9% | 60.7% |  | 55.4% | 74.9% | 42% | 41.3% | 16.1% | 14.9% | 71.7% | 36.8% |
| N#CC1C(C#N)C2c3ccccc3C=CN2C1C(=O)c1ccc(Br)cc1 (stereo not drawn) | 95.9% | 86.8% | 90.5% | 91.2% | 100% | 94% | 90.8% | 98.4% | 92.2% | 102% | 98.3% | 93% | 99.2% | 111% | 90.3% | 89.8% | 99.2% | 102% | 101% |  |
| COc1cc2nc(-c3ccc(Cl)cc3)cc(OCCCN3CCCCC3)c2cc1OC | 17.4% | 18.1% | 18.2% | 70.5% | 48.7% | 42.9% | -18.5% (active) | -32.6% (active) | -45.2% (active) | 60% | 65.7% | 66.2% | 41.8% | 89.9% | 34% | 0.0525% (active) | 49% | 37.1% |  |  |
| COc1cc(/C=N/O)nc(-c2ccccn2)c1 | 26.7% | 32.6% | 43% | 23.1% | 21.3% | 49.5% | -22.1% (active) | 4.54% (active) | 3.54% (active) | 18.2% | 25.6% | 23.4% | 3.15% (active) | 35.3% | 9.42% (active) | 18.4% | 9.2% (active) | 12% |  |  |
| CN1C(N2CCN(S(=O)(=O)c3ccccc3)CC2)=NS(=O)(=O)c2ccccc21 | 113% | 104% | 53.4% | 104% | 99.7% | 98.9% | 104% | 94.4% | 96% | 103% | 56.7% | 111% | 72.4% | 114% | 106% | 104% | 118% | 178% | 155% |  |
| CCOC(=O)Nc1ccc(-c2ccc3c(c2)NC(=O)/C3=C\c2ccc[nH]2)cc1 | 84.6% | 105% | 89% | 99.3% | 87.9% | 101% | 99.2% | 101% | 97.2% | 111% | 114% |  | 72.6% | 77% | 100% | 93.7% | 98.3% | 98.8% |  | 102% |
| CN(C)CC(O)c1ccc(/C=C/c2ccc(Cl)cc2)cc1 (stereo not drawn) | -51.7% (active) | -69.5% (active) | -24.8% (active) | 32.1% | -94% (active) | -30.3% (active) | -91.5% (active) | -79% (active) | -54.2% (active) | -88.2% (active) | -63.9% (active) |  | -67.2% (active) | -91.5% (active) | -50.1% (active) | -46.1% (active) | -43.8% (active) | -29.7% (active) |  | -12.3% (active) |
| COc1cccc(-c2nc3occn3c2-c2ccnc(NCCNS(=O)(=O)c3cccc4ccccc34)n2)c1 | 103% | 96.7% | 103% | 97.8% | 108% | 99.6% | 98.8% | 93.7% | 102% | 115% | 107% | 114% | 85.7% | 123% | 99.6% | 86.6% | 123% | 97.4% |  |  |
| CN(C)c1ccc(C2C(C#N)=C(/N=C/c3ccccc3)Oc3c2ccc2ccccc32)cc1 (stereo not drawn) | 48% | 69.9% | -0.718% (active) | 74.2% | 74.8% | 50.7% | 71.5% | 49.2% | 54.6% | 80.1% | 70.8% | 73.4% | 50.6% | 144% | 71.6% | 20.7% | 66.7% | 67.7% |  |  |
| C#Cc1cccc(NC(=O)c2cccc(NC(=O)CCl)c2)c1 | -63.4% [8.25 µM] (active) | -7.83% [8.25 µM] (active) | -21.9% [8.25 µM] (active) | 11.5% [8.25 µM] | -93.7% [8.25 µM] (active) | -70.8% [8.25 µM] (active) | -93.8% [8.25 µM] (active) | -33.7% [8.25 µM] (active) | -89% [8.25 µM] (active) | 37.4% [8.25 µM] | 30.8% [8.25 µM] |  | -98.9% [8.25 µM] (active) | -72.4% [8.25 µM] (active) | -96.8% [8.25 µM] (active) | 0.818% [8.25 µM] (active) | 8.26% [8.25 µM] (active) |  | 46.6% [8.25 µM] | -65.9% [8.25 µM] (active) |
| NC(=O)Nc1ccc(-n2cnc3cc(-c4ccc(O)cc4)ccc32)cc1 | 97.8% | -7.1% (active) | 102% | 98.7% | 83.4% | 96% | 85.9% | 108% | 104% | 100% | 116% | 112% | 87.2% | 121% | 92% | 95.2% | 94.5% | 84.9% |  |  |
